Results on 40 compounds are retold here after PubChem BioAssay (NCI).

About 83,000 compounds went through this panel and 20% of them were active in at least one assay; those are over-represented in the sample as a whole.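 Testing used 96-well plates and a 48-hour single-concentration exposure. Example: -40 means 40% of the starting cells died.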 A number with no mark means an inactive call. Active and inactive are the calls of the source.

The assay relates to A549/ATCC NSCLC. Kind of assay: NCI-60 one-dose screen, 48 h (100 = growth as untreated, 0 = no growth, -100 = all killed). The note with it: 10 µM unless noted. Here is the method:
Growth inhibition of the A549/ATCC human Non-Small Cell Lung tumor cell line is measured as a screen for anti-cancer activity. Cells are grown in 96 well plates and exposed to the test compound for 48 hours. Compounds are tested at a single concentration, which is 10^-5 M for most compounds. The reported endpoint is percent growth (GI% or GIPRCNT), where numbers from 0 - 100% represent growth inhibition, and numbers from -100% - 0 represent cell death. For example, a value of 40 represents 60% growth inhibition. A value of 0 means no net growth occurred over the course of the experiment. A value of -40 indicates 40% of cells at the beginning of the experiment died by the end of the experiment. A value of -100 means all cells are dead at the end of the experiment.
NCI-60 Human Tumor Cell Lines Screen was performed using the standard one-dose NCI protocol, which is described in more detail at https://dtp.cancer.gov/discovery_development/nci-60/default.htm.
Compounds with GIPRCNT values below 10 were considered active. Activity score was based on GIPRCNT using the following formula: […]
Score is 0 for GIPRCNT values of 100 or above, 50 for GIPRCNT values of 0, and 100 for GIPRCNT values of -100.
Consider `CCCC(C)C1(CC)C(=O)NC(=O)N(C)C1=O` (stereo not given), for which the growth was 79.1%.
`COC(=O)[C@@H](C)C[C@H](Cc1ccccc1)NC(=O)c1csc([C@@H](C[C@H](C(C)C)N(C)C(=O)[C@@H](NC(=O)[C@H]2CCCN2C)C2CC2)OC(C)=O)n1`: the growth was 13.2%.
For the compound `C/C(=C\c1ccn(-c2ccc(N)cc2)n1)[C@@H]1C[C@@H]2O[C@]2(C)CCC[C@H](C)[C@H](O)[C@@H](C)C(=O)C(C)(C)[C@@H](O)CC(=O)O1`, the growth was 29.8%.
Regarding `COc1ccc(/C=C\c2cc(OC)c(OC)c(OC)c2)cc1OCC(=O)Nc1nc2ccc(F)cc2s1`, the growth was 31%.
Consider `CN(C)C1C(=O)C(C(N)=O)=C(O)C2(O)C(=O)C3=C(O)c4c(O)cccc4C(C)(O)C3CC12.[Cl][Sb]([Cl])[Cl]` (stereo not given), for which the growth was 26.1%.
For the compound `CC12CCC=CC1CCC1C2CCC2(C)C(c3ccc(=O)oc3)CCC12O` (stereo not given), the growth was -52.1% (active).
To `O=C(N/N=C\c1ccc(N(CCCl)CCCl)cc1)c1cccc([N+](=O)[O-])c1` belongs 90.4%; to `CCC(=O)Nc1ccc(Cl)c(Cl)c1`, 92.5%; to `CC(C)COC(C[N+](=O)[O-])C(Cl)(Cl)Cl` (stereo not given), 98.1%.
Consider `O=C(CCCC1CCCCC1)OCC(Cl)(Cl)Cl`, for which the growth was 107%.
As for `O=C1NC(=O)C(=Cc2cccn2CCCCCn2c3ccccc3c(=O)c3ccccc32)C(=O)N1`, the growth was 100%.
For the compound `COC(=O)CC[C@H](Cc1ccccc1)NC(=O)c1csc([C@@H](C[C@H](C(C)C)N(C)C(=O)[C@@H](NC(=O)[C@H]2CCCCN2C)C(C)C)OC(C)=O)n1`, the growth was 40.4%.
Turning to `O=C1NC(=O)C(=Cc2ccc(OCCCCC3CCCCC3)c(Cl)c2)C(=O)N1`, the growth is 92.6%.
On to `CCN1C(=O)C(=C/C=C/c2ccccc2)C(=O)N(CC)C1=O`, for which the growth is 101%.
Consider `CCC(O)(CN)c1ccccc1` (stereo not given), for which the growth is 86.6%.
To `CCC[CH2][Sn]([CH2]CCC)([CH2]CCC)[O]c1ccc(Cl)cc1Cl` belongs -82% (active); to `CC[C@H](C)[C@H](NC(=O)[C@H]1CCCCN1C)C(=O)N(C)[C@H](CC(=O)c1nc(C(=O)N[C@@H](Cc2ccccc2)C[C@H](C)C(=O)O)cs1)C(C)C`, 94.8%.
As to `O=C(CC1(O)C(=O)N(Cc2ccccc2)c2ccc(Br)cc21)c1ccc(C(=O)NCC2CCC3(CC2)OOC2(CCCCC2)OO3)cc1` (stereo not given), the growth is -61.1% (active).
Turning to `Cc1ccc(C(=O)NCCCOc2ccc(N3C(N)=NC(N)=NC3(C)C)cc2Cl)cc1S(=O)(=O)F`, the growth is 77.5%.
With `COC(=O)[C@H](Cc1ccccc1)NNC(=O)c1csc([C@@H](C[C@H](C(C)C)N(C)C(=O)[C@@H](NC(=O)[C@H]2CCCCN2C)C2CC2)OC(C)=O)n1`, the growth is 15.3%.
With `C[C@@]1(CCCCCCCCCc2ccc(O)cc2)C[C@]2(C)OC(=O)C[C@@H]2OO1`, the growth was 99.4%.
In the case of `Cc1cnc(/C=C/C(=O)O)cc1-c1cc2c(cc1C)C(C)(C)CCC2(C)C`, the growth was 63.3%.
In the case of `O=C([O][Hg][c]1ccccc1)c1ccccc1`, the growth was 76.2%.
With `CCOC(=O)[C@@H](C)C[C@H](Cc1ccccc1)NC(=O)c1csc([C@@H](C[C@H](C(C)C)N(C)C(=O)[C@@H](NC(=O)[C@H]2CCCCN2C)C(C)(C)CC)OC(C)=O)n1`, the growth was 10.1%.
`NC(=O)c1c(Br)n(C2OC(CO)C(O)C2O)c2ncnc(N)c12` (stereo not given): the growth is 12.9%.
`Clc1ccc(CO/N=C(\Cn2ccnc2)c2ccc(Cl)cc2Cl)c(Cl)c1`: the growth is 7.85% (active).
For `Cn1cc(-c2csc(-c3cn(CCN4CCOCC4)c4ccc(F)cc34)n2)c2cccnc21`, the growth was 22.5%.
With `Clc1cccc(NCOOC2(OOCNc3cccc(Cl)c3)CCCCCC2)c1`, the growth is 92.8%.
Take `COC(=O)[C@@H](C)C[C@H](Cc1ccccc1)NC(=O)c1nc([C@@H](C[C@H](C(C)C)N(C)C(=O)[C@@H](NC(=O)[C@H]2CCCCN2C)C(C)C)OC(C)=O)sc1C(C)C`: the growth is 2.6% (active).
For `COC1CC2c3ccccc3C1C(C)=[N+]2C` (stereo not given), the growth is 96%.
To `COc1ccc(Nc2ccnc3cc(Cl)ccc23)cc1CN(CCCl)CCCl` belongs 1.03% (active).
As to `O=C1NC(=O)C(=Cc2cn(CCCCCCn3c4ccccc4c(=O)c4ccccc43)c3ccccc23)C(=O)N1`, the growth was 92.4%.
On to `C/C(=C\c1ccn(-c2ccc(N)cc2C(F)(F)F)n1)[C@@H]1C[C@@H]2O[C@]2(C)CCC[C@H](C)[C@H](O)[C@@H](C)C(=O)C(C)(C)[C@@H](O)CC(=O)O1`, for which the growth was 9.78% (active).
As for `CNC(=O)Oc1ccc(C(C)(C)C)cc1OC(=O)NC`, the growth was 90.5%.
Consider `CC[C@H](C)[C@H](NC(=O)[C@H]1CCCCN1C)C(=O)N(C)[C@H](C[C@@H](OC(C)=O)c1cccc(C(=O)N[C@@H](Cc2ccccc2)C[C@H](C)C(=O)O)n1)C(C)C`, for which the growth was 11.4%.
As for `Clc1ccc2nnnn2n1`, the growth is 77.3%.
On to `CC1CN1CCCCN1CC1C` (stereo not given), for which the growth was 101%.
Consider `O=C1CNC(c2ccccc2)c2cc(Cl)ccc2N1` (stereo not given), for which the growth was 95%.
To `CC(=O)O[C@H](C[C@H](C(C)C)N(C)C(=O)[C@@H](NC(=O)[C@H]1CCCCN1C)C(C)C)c1nc(C(=O)N[C@@H](Cc2ccccc2)C[C@H](C)C(=O)O)c(CCOCc2ccccc2)s1` belongs 13%; to `Fc1ccc(C2=CCNCC2)cc1`, 113%.
